The list is not random: actives were taken first. Their share in the collection is about 1.3%.
BCLXL inh: inhibitors of human Bcl-xL, primary screen, biochemical, fluorescence polarization, HTS | Bcl-2-like protein 1 (Homo sapiens), Q07817 | GST-Bcl-xL / FITC-Bim BH3 peptide fluorescence polarization | inhibition, % at 10.9 µM | 320,000 tested, 0.7% active | AID 2129, 2009;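 active = inhibition above the mean of all tested compounds plus 3 SD, cutoff set per campaign, cut at about 30% in these data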;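 also: inhibitors lower millipolarization by displacing the labeled peptide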
Target sequence (Q07817 whole entry, looked up): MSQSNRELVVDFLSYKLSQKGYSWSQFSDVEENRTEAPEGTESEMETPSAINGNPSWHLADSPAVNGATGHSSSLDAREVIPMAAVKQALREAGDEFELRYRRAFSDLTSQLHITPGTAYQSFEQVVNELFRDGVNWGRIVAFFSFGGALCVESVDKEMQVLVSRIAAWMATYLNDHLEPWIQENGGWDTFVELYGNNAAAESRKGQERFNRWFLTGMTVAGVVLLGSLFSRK
MCL1-BIM inh: inhibitors of MCL1 binding to BIM-BH3, primary screen, biochemical, fluorescence polarization; 320,000 tested, 0.68% active; inhibition, % at 10.9 µM; Induced myeloid leukemia cell differentiation protein Mcl-1 (Homo sapiens), Q07820; GST-MCL1 / FITC-Bim-BH3 fluorescence polarization; AID 2057, 2009;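 active = inhibition above the mean inhibition of all tested compounds plus 3 SD, set per campaign, cut at about 40% in these data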;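 also: higher means more loss of mP so more displacement of Bim peptide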
Target sequence (Q07820 whole entry, looked up): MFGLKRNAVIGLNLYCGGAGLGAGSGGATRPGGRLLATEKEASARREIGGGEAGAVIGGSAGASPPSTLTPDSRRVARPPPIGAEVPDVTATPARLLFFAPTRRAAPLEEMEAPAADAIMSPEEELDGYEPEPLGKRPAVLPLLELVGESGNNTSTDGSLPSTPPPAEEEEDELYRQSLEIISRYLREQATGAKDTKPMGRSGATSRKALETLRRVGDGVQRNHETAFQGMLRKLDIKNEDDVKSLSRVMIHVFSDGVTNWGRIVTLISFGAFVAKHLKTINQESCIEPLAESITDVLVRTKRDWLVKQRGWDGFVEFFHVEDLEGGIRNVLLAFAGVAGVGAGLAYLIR
EBV gp42 block: Epstein-Barr virus gp42 inhibitors, primary screen, biochemical, uHTS, fluorescence polarization. Glycoprotein 42 (Epstein-Barr virus (strain AG876)), Q1HVG2. Fluorescence polarization binding assay, mP read-out. inhibition, % (tested at 21.74 µM). 220,000 tested, 0.42% active. AID 1085, 2008; in the data active = inhibition above about 50%
MEX-5 binding: MEX-5 zinc finger RNA-binding disruptors – biochemical, C. elegans, fluorescence polarization, MLPCN library, primary screen. AID 1832, 2009. Zinc finger protein mex-5 (Caenorhabditis elegans), Q9XUB2. 300,000 tested, 0.38% active. activity score (negative = inhibition of binding), % at 10 µM. MEX-5/FITC-TCR2 RNA binding; hits give low values;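 active = inhibition past about -25% in most replicates, and total fluorescence under double the plate's negative control median, limit read from the data; inconclusive = replicates evenly split on the limit, or fluorescence at least double controls; inactive = too little inhibition in most replicates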
GLD-1 RNA inh: GLD-1/TGE RNA complex disruptors, primary screen, biochemical, fluorescence polarization; Female germline-specific tumor suppressor gld-1 (Caenorhabditis elegans), Q17339; purified GLD-1 + fluorescein TGE RNA; inhibition, % at 5.96 µM; 320,000 tested, 0.44% active;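 active = percent inhibition above a per-plate cutoff, the plate mean of test compounds plus 3 SD, cut at about 30% in these data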
Numbers stand for hits; n = inactive; u = inconclusive; x = no result given.

SMILES	BCLXL inh	MCL1-BIM inh	EBV gp42 block	MEX-5 binding	GLD-1 RNA inh
COc1cccc(-c2c(C#N)c(N)nc3c2c(C)nn3-c2ccccc2)c1O	n	n	x	n	n
Cc1ccc(C2C3CSCC=C3C(C#N)=C(N)C2(C#N)C#N)cc1 (stereo unspecified)	n	n	n	n	n
COc1ccc(-n2c(C)cc(/C=C3/SC(=S)N(C)C3=O)c2C)cc1	n	n	61	n	n
CN(C)S(=O)(=O)c1cccc(NC(=S)N/N=C/c2ccc(O)c(O)c2O)c1	x	x	n	-48.2	x
O=C(NNC(=O)c1ccc(Br)s1)c1ccc(F)c(S(=O)(=O)N2CCOCC2)c1	n	n	x	x	n
CNC(=O)c1ccsc1NC(=O)CS(=O)(=O)c1ccccc1	n	n	x	n	n
CNC(=O)/C(C#N)=C/c1ccc(-c2ccc(Cl)cc2)o1	n	n	n	-34	n
COc1ccc(NC(=O)Nc2ccc(OCc3ccccc3)cc2)cn1	x	x	x	-37	x
Cc1nc2sc(C(c3ccco3)N3CCC(Cc4ccccc4)CC3)c(O)n2n1 (stereo unspecified)	n	n	n	n	n
CC(=O)O[C@@H]1[C@@H](OC(C)=O)[C@H](n2ccc3cc([N+](=O)[O-])ccc32)OC[C@@H]1OC(C)=O	n	n	n	n	n
CCS(=O)(=O)Nc1ccc2c(c1)OCO2	41.2	n	n	n	n
Cc1cccn2c(=O)c(C=C(C#N)C#N)c(N3CCN(c4cccc(Cl)c4)CC3)nc12	39.5	42.5	x	n	n
Cc1ccnc(NC(=O)CSc2nnc3c(n2)[nH]c2ccccc23)c1	n	n	n	n	n
Nc1ccc(Oc2ccc3nc(-c4ccccc4)c(-c4ccccc4)nc3c2)cc1	n	n	n	n	n
CCN1C(=O)/C(=C\c2cccs2)C(C(=O)OC)=C1C	n	n	n	-78	n
COc1ccc(-c2sc(Nc3ccc(F)c(F)c3F)nc2CCC(=O)NN)cc1	n	n	x	n	n
CC(=O)Nc1cccc(/C(C)=N/N2C(C)CCCC2C)c1 (stereo unspecified)	n	n	x	n	n
O=C(COC(=O)Cc1ccc(Br)cc1)NCc1ccc(F)cc1	n	n	n	n	n
Cc1ccc(/C=C2\CCC3=C2OC(N)=C(C#N)C3c2ccc(C)cc2)cc1 (stereo unspecified)	n	n	58	n	n
COc1ccc(C(=O)CSc2n[nH]c(C)n2)cc1[N+](=O)[O-]	n	n	n	n	n
CC(=O)OCC1=C(C(=O)O)N2C(=O)C(NC(=O)c3ccc(COc4ccc(Cl)cc4)o3)C2SC1 (stereo unspecified)	n	n	n	n	n
CC(=O)[C@H]1[C@@H]2C(=O)N(c3cccc(Cl)c3)C(=O)[C@@H]2[C@H]2c3ccccc3C=CN21	61.1	51.3	n	n	34.5
COc1cccc(C(C(=O)NC(C)(C)C)N(CC(C)C)C(=O)CCC(=O)Nc2cc(C)on2)c1OC (stereo unspecified)	n	n	n	n	n
N#C[C@@H]1[C@@H]2C(=O)N(c3ccc4c(c3)OCCO4)C(=O)[C@@H]2C2c3ccccc3C=CN21 (stereo partly specified)	33.7	n	n	n	30.8
CC1=NN(c2ccc(C(=O)O)c(N)c2)C(=O)C1	n	n	n	-38.6	n
SMILES	BCLXL inh	MCL1-BIM inh	EBV gp42 block	MEX-5 binding	GLD-1 RNA inh
N#Cc1c2nc3ccccc3nc2n2cc(NC(=O)c3ccc(F)cc3)ccc12	x	x	106	x	x
Cc1ccc(N2C(=O)N3[C@H](c4ccc(F)cc4)[C@@H]4C(=O)N(C5CCCCC5)C(=O)[C@@H]4[C@]3(C)C2=O)cc1	n	n	x	n	n
COc1cccc(CN2C(=O)c3ccccc3S2(=O)=O)c1	n	n	x	n	n
CCN(CC)c1ccc(NC(=O)c2cnccn2)cc1S(=O)(=O)Nc1ccc(OC)cc1	n	n	n	n	n
CC1(C)CC(=O)C2=C(C1)N1C(=C(C#N)C2c2ccccc2Cl)N=C(N)c2ccccc21 (stereo unspecified)	n	n	n	n	n
O=C(OCC(=O)N1CCCC1)c1cccs1	n	n	n	n	n
Clc1ccccc1C1Nc2cccc3cccc(c23)N1	38.1	n	x	n	n
COCc1cc(C)nc(OCC(=O)N/N=C/c2ccc(-c3cc([N+](=O)[O-])ccc3C)o2)c1C#N	n	n	n	n	n
CCOc1cc(C2C(C#N)=C(N)OC(C)=C2C(C)=O)cc(Br)c1O (stereo unspecified)	115	138	51	-69	88
CC1=NN(c2ccc(Cl)c(C(=O)O)c2)C(=O)C1	n	n	n	n	n
CCc1ccc(/C=C2/SC(=S)N(CCC(=O)Nc3ccc(C(=O)O)cc3)C2=O)cc1	189	n	x	n	n
O=c1[nH]cnc2sc3c(c12)CCN(Cc1ccccc1)C3	33	n	n	n	n
Cc1ncc([N+](=O)[O-])n1Cc1cccc2ccccc12	n	n	66	n	n
CCn1c2ccccc2c2cc(NC(=O)c3ccc(=O)oc3)ccc21	n	n	127	n	n
Cc1ccsc1/C=C/C1=Cc2c(sc(NC(=O)CSc3n[nH]c(N)n3)c2C#N)C(C)(C)C1	n	n	n	n	73
COc1ccc(CNC(=O)c2cnc3cc(C)ccn3c2=O)cc1	n	n	n	-28	n
NC(=S)n1[nH]c(-c2ccc([N+](=O)[O-])cc2)c(N=Nc2cccc([N+](=O)[O-])c2)c1=O	x	x	100	n	x
O=C(COC(=O)COc1ccccc1[N+](=O)[O-])NCc1ccc2c(c1)OCO2	x	x	x	x	n
COc1ccccc1NC(=O)C1CCCN(c2cnccn2)C1 (stereo unspecified)	n	n	x	n	n
COc1ccc(NC(=O)c2ccc(NC(=O)c3nc4nccc(C)n4n3)cc2)cc1	x	x	x	x	n
CCOc1ccc(N2C(=O)S/C(=C\c3cccn3C)C2=O)cc1	n	n	n	-29.6	n
CC1(C)CC(=O)C2=C(C1)OC(N)=C(C#N)C2c1ccc[nH]1 (stereo unspecified)	33	n	n	n	n
C=CCN1C(=O)/C(=C/c2ccc(-c3ccc(F)cc3)o2)SC1=S	n	n	x	n	n
O=C(NNC(=O)c1cc(Br)ccc1Cl)c1csc(N2CCOCC2)n1	n	n	x	n	n
COC1=C(OC)C(=O)C(CCCCCCCCCCO)=C(C)C1=O	x	x	n	x	x
COc1ccccc1N1C(=O)c2cccc3c(C(=O)O)ccc(c23)C1=O	n	n	n	n	n
Cc1cc(NC(=O)C(C)SCC(=O)N(C)CC(=O)Nc2ccc(F)cc2)no1 (stereo unspecified)	n	n	x	n	n
O=C(Cc1c[nH]c2ccccc12)NCc1ccc2c(c1)OCO2	n	n	n	n	n
O=C1Nc2ccc(F)cc2C12Nc1ccccc1-c1nnc(SCc3ccccc3)nc1O2 (stereo unspecified)	n	n	n	n	n
O=C(Nc1ccc2c(c1)Cc1ccccc1-2)c1cccnc1	n	n	n	n	n

Assay outcomes as filed in PubChem BioAssay.
